Test results reported in PubChem BioAssay (NCI).
About 83,000 compounds went through this panel and 20% of them were active in at least one assay; those are over-represented in the sample as a whole.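 The test compound was applied at a single concentration to cells in 96-well plates for 48 hours, and percent growth was recorded.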 The source made the active and inactive calls. Rule for the calls: active = growth percent below 10; inactive = the rest.

Columns and labels:
Assay in all cases: NCI-60 one-dose screen, 48 h (100 = growth as untreated, 0 = no growth, -100 = all killed)
Details in all cases: 10 µM unless noted
SK-MEL-2 melanoma = tested on: SK-MEL-2 melanoma
EKVX NSCLC = tested on: EKVX NSCLC
SN12C renal = tested on: SN12C renal
UO-31 renal = tested on: UO-31 renal
TK-10 renal = tested on: TK-10 renal
ACHN renal = tested on: ACHN renal
CAKI-1 renal = tested on: CAKI-1 renal
A498 renal = tested on: A498 renal
CCRF-CEM leukemia = tested on: CCRF-CEM leukemia
MOLT-4 leukemia = tested on: MOLT-4 leukemia

Measured: growth

S=C(c1ccc2c(c1)OCO2)N1CCN(c2cccc(Cl)c2)CC1
inactive: SK-MEL-2 melanoma 71.7% | EKVX NSCLC 50.9% | SN12C renal 50.7% | UO-31 renal 57.4% | TK-10 renal 53.3% | ACHN renal 34.6% | CAKI-1 renal 15.5% | A498 renal 33.3% | CCRF-CEM leukemia 18.8% | MOLT-4 leukemia 30.9%

COc1ccc2c(c1)CCc1[nH]nc(-c3cc(OC)c(OC)c(OC)c3)c1-2
inactive: SK-MEL-2 melanoma 31.1% | EKVX NSCLC 33.7% | SN12C renal 31.9% | UO-31 renal 13.8% | TK-10 renal 50.1% | ACHN renal 25.4% | CAKI-1 renal 26%
active: A498 renal -9.65% | CCRF-CEM leukemia 0.932% | MOLT-4 leukemia 9.32%

NNCCc1ccc(NC(=O)CCCc2ccc(C(=O)Nc3ccccc3N)cc2)cc1
inactive: SK-MEL-2 melanoma 42.6% | EKVX NSCLC 81.7% | SN12C renal 80.1% | UO-31 renal 69.5% | TK-10 renal 32.5% | ACHN renal 89.2% | CAKI-1 renal 80.6% | A498 renal 60.9% | MOLT-4 leukemia 27.9%
active: CCRF-CEM leukemia 0.638%

COc1ccc2cc(-c3ccnc4c(N=Nc5ccc(Cl)cc5)c(N)nn34)ccc2c1
inactive: SK-MEL-2 melanoma 118% | EKVX NSCLC 114% | SN12C renal 100% | UO-31 renal 77.7% | TK-10 renal 102% | ACHN renal 100% | CAKI-1 renal 92.2% | A498 renal 97.2% | CCRF-CEM leukemia 91.6% | MOLT-4 leukemia 100%

Cn1cc(-c2csc(-c3c[nH]c4ccc(F)cc34)n2)c2ccnc(Cl)c21
inactive: SK-MEL-2 melanoma 104% | EKVX NSCLC 65.6% | SN12C renal 73.6% | UO-31 renal 53% | TK-10 renal 69.8% | ACHN renal 51% | CAKI-1 renal 69.8% | A498 renal 42.5% | CCRF-CEM leukemia 50.5% | MOLT-4 leukemia 64.9%

COc1ccc(/C=C/c2c(C(=O)/C=C/c3ccccc3)c(C)nc3ccccc23)cc1
active: UO-31 renal -7.16% | ACHN renal 7.53% | CCRF-CEM leukemia 7.45% | MOLT-4 leukemia 6.35%
inactive: SK-MEL-2 melanoma 14.2% | EKVX NSCLC 41% | SN12C renal 23.6% | TK-10 renal 25.1% | CAKI-1 renal 20.9% | A498 renal 46.6%

CNC1=C([N+](=O)[O-])C(c2ccc(OC)cc2)C(C#N)=C(c2cccs2)O1 (stereo not given)
inactive: SK-MEL-2 melanoma 119% | EKVX NSCLC 104% | SN12C renal 105% | UO-31 renal 80.6% | TK-10 renal 124% | ACHN renal 109% | CAKI-1 renal 94.2% | A498 renal 117% | CCRF-CEM leukemia 108% | MOLT-4 leukemia 101%

CN(CCCNC(=O)CCOCCOCCOCCNC(=O)Cc1ccc2ccc3cccc4ccc1c2c34)CCCNc1cc(-c2ccc3ccccc3c2)nc2ccccc12
active: SK-MEL-2 melanoma -70.4% | EKVX NSCLC -65.8% | SN12C renal -75.3% | UO-31 renal -73.4% | TK-10 renal -84.2% | ACHN renal -78.8% | CAKI-1 renal -82.4% | A498 renal -86.6% | CCRF-CEM leukemia -78.6% | MOLT-4 leukemia -83.7%

c1ccc2c(c1)CCCc1nnc3nc4ccccc4n3c1-2
inactive: SK-MEL-2 melanoma 70.5% | EKVX NSCLC 37.7% | SN12C renal 48% | UO-31 renal 29.9% | TK-10 renal 41.6% | ACHN renal 35.1% | CAKI-1 renal 22% | A498 renal 54.8% | CCRF-CEM leukemia 31.5% | MOLT-4 leukemia 31.6%

C=C(C)[C@@H]1CCC[C@]2(C(=O)O)CC[C@]3(C)[C@@H](CC[C@@H]4[C@@]5(C)C/C(=C/c6ccncc6)C(=O)C(C)(C)[C@@H]5CC[C@]43C)[C@@H]12
inactive: SK-MEL-2 melanoma 48.3% | EKVX NSCLC 24.9% | SN12C renal 25.7% | UO-31 renal 19.7% | TK-10 renal 52.2% | ACHN renal 26.8% | CAKI-1 renal 31.4% | A498 renal 57.7%
active: CCRF-CEM leukemia 0.771% | MOLT-4 leukemia 6.38%

O=C(N=Nc1c(O)[nH]c2ccccc12)Nc1ccc(F)cc1
inactive: SK-MEL-2 melanoma 102% | EKVX NSCLC 94.3% | SN12C renal 94.6% | UO-31 renal 72.8% | TK-10 renal 113% | ACHN renal 92.8% | CAKI-1 renal 81.5% | A498 renal 102% | CCRF-CEM leukemia 95.4% | MOLT-4 leukemia 92.5%

COc1cc(/C=N/Nc2ccc(Br)cc2)cc(OC)c1OC
inactive: SK-MEL-2 melanoma 73% | EKVX NSCLC 63.9% | SN12C renal 69.7% | UO-31 renal 35% | TK-10 renal 97.2% | ACHN renal 31.6% | CAKI-1 renal 10.2% | A498 renal 60% | CCRF-CEM leukemia 31.1% | MOLT-4 leukemia 44.1%

CNC(=O)c1cc(Oc2ccc3c(c2)sc2nc(-c4ccc(OC)cc4)cn23)ccn1
inactive: SK-MEL-2 melanoma 44.2% | EKVX NSCLC 52.7% | SN12C renal 69.7% | UO-31 renal 52.2% | TK-10 renal 21.1% | ACHN renal 83.8% | CAKI-1 renal 85.5% | A498 renal 16.9% | CCRF-CEM leukemia 66.9% | MOLT-4 leukemia 76.6%

Cc1ccc(CNc2c3ccccc3nc3ccccc23)cc1
active: A498 renal 7.64% | MOLT-4 leukemia 4.29%
inactive: SK-MEL-2 melanoma 42.7% | EKVX NSCLC 37.9% | SN12C renal 24.9% | UO-31 renal 12% | TK-10 renal 35.8% | ACHN renal 14% | CAKI-1 renal 18.6% | CCRF-CEM leukemia 20.9%

CC(C)CCN(CCC(C)C)CC(O)c1cc2c(c3ccccc13)CCCC2 (stereo not given)
inactive: SK-MEL-2 melanoma 76.4% | EKVX NSCLC 73% | SN12C renal 68.6% | UO-31 renal 48.7% | TK-10 renal 102% | ACHN renal 52.4% | CAKI-1 renal 77.2% | A498 renal 52.5% | CCRF-CEM leukemia 65.6% | MOLT-4 leukemia 55.6%

O=C1/C(=C\c2cccc3nccnc23)SC(=S)N1CCc1ccc(O)cc1
inactive: SK-MEL-2 melanoma 108% | EKVX NSCLC 100% | SN12C renal 84.9% | UO-31 renal 62.1% | TK-10 renal 121% | ACHN renal 97.3% | CAKI-1 renal 79.1% | A498 renal 105% | CCRF-CEM leukemia 67.2% | MOLT-4 leukemia 93.1%

Cc1nc2c(c(=O)[nH]1)C(c1ccccc1)c1ccc3ccccc3c1O2 (stereo not given)
inactive: SK-MEL-2 melanoma 16.5% | EKVX NSCLC 60.5% | SN12C renal 44.6% | UO-31 renal 38.6% | TK-10 renal 74% | ACHN renal 39.8% | CAKI-1 renal 30% | A498 renal 20.6% | CCRF-CEM leukemia 13% | MOLT-4 leukemia 41%

O=C(Nc1ncc(Cc2cc(C(F)(F)F)ccc2Cl)s1)c1cccs1
inactive: SK-MEL-2 melanoma 45% | EKVX NSCLC 57.3% | SN12C renal 70.9% | UO-31 renal 58.9% | TK-10 renal 71.7% | ACHN renal 67.2% | CAKI-1 renal 41.7% | A498 renal 62.2% | CCRF-CEM leukemia 45.4% | MOLT-4 leukemia 29.4%

OCCNCCNC(Cc1ccc(Cl)cc1)c1ccccc1 (stereo not given)
inactive: SK-MEL-2 melanoma 86.6% | EKVX NSCLC 88.5% | SN12C renal 92% | UO-31 renal 64.5% | TK-10 renal 80.8% | ACHN renal 95.9% | CAKI-1 renal 84.3% | A498 renal 90.1% | CCRF-CEM leukemia 85.4% | MOLT-4 leukemia 86.4%

COc1ccc(/C=C/C(=O)c2cc3c(N)c(C(=O)Nc4cccc(Cl)c4C)sc3nc2C)cc1
inactive: SK-MEL-2 melanoma 51.6% | EKVX NSCLC 44.5% | UO-31 renal 22.9% | TK-10 renal 28.7% | ACHN renal 17.7% | CAKI-1 renal 13.2% | CCRF-CEM leukemia 10.9% | MOLT-4 leukemia 19%
active: SN12C renal 4.97% | A498 renal 4.47%

COc1ccc(C(=O)c2cc3c(N)c(C(=O)Nc4ccccc4)sc3nc2C)cc1
inactive: SK-MEL-2 melanoma 54.8% | EKVX NSCLC 50.4% | SN12C renal 32.1% | UO-31 renal 52.3% | TK-10 renal 65.2% | ACHN renal 42.7% | CAKI-1 renal 40% | CCRF-CEM leukemia 10.4% | MOLT-4 leukemia 18.3%
active: A498 renal -1.62%

COc1cc(/C=C/C(=O)c2ccc(-n3cc(CN4CCN(c5cc6c(cc5F)c(=O)c(C(=O)O)cn6C5CC5)CC4)nn3)cc2)ccc1O
inactive: SK-MEL-2 melanoma 93% | EKVX NSCLC 85% | SN12C renal 37.6% | UO-31 renal 52.6% | TK-10 renal 84.9% | ACHN renal 77.7% | CAKI-1 renal 52.5% | A498 renal 70.8% | CCRF-CEM leukemia 29.9% | MOLT-4 leukemia 68.2%

CCN1C(=O)N(CC)C2C1NN=c1s/c(=C3\C(=O)N(CC(C)C)c4ccccc43)c(=O)n12 (stereo not given)
inactive: SK-MEL-2 melanoma 56% | EKVX NSCLC 53.7% | SN12C renal 27.5% | UO-31 renal 32.1% | TK-10 renal 70.2% | ACHN renal 31% | CAKI-1 renal 31.6% | CCRF-CEM leukemia 11.6% | MOLT-4 leukemia 19.6%
active: A498 renal 9.64%

COC(=O)CCC/C=C\C[C@H]1C=CC(=O)/C1=C/C[C@@H](O)C/C=C\CC(F)(F)F
inactive: EKVX NSCLC 47.1% | A498 renal 109%
active: SK-MEL-2 melanoma -3.66% | SN12C renal -6.2% | UO-31 renal -68.9% | TK-10 renal -2.5% | ACHN renal -47.7% | CAKI-1 renal 1.42% | CCRF-CEM leukemia -9.32% | MOLT-4 leukemia 2.73%

CN(C)CCCNC(=O)c1cncnc1Nc1ccc(OCc2cccc(F)c2)c(Cl)c1
active: SK-MEL-2 melanoma -35.7% | UO-31 renal -4.99% | TK-10 renal -71.7% | ACHN renal -36.8% | CAKI-1 renal -19.3% | A498 renal -8.81% | CCRF-CEM leukemia -34.2% | MOLT-4 leukemia -40.9%
inactive: EKVX NSCLC 62.8% | SN12C renal 28.7%

COc1ccc(C[n+]2c3ccccc3n3c4ccc(N)cc4ccc32)c(OC)c1OC
active: SN12C renal 6.42%
inactive: SK-MEL-2 melanoma 44% | EKVX NSCLC 49.3% | UO-31 renal 88.7% | TK-10 renal 78.2% | ACHN renal 101% | CAKI-1 renal 96.6% | A498 renal 81.3% | CCRF-CEM leukemia 40.4% | MOLT-4 leukemia 67.9%

Nc1nc(N)c2c(n1)NC(c1cccc(Nc3ccnc4cc(C(F)(F)F)ccc34)c1)CC(c1ccc(Br)cc1)=N2 (stereo not given)
active: MOLT-4 leukemia 9.24%
inactive: SK-MEL-2 melanoma 52.4% | EKVX NSCLC 51.5% | SN12C renal 63% | UO-31 renal 62.2% | TK-10 renal 96.8% | ACHN renal 82% | CAKI-1 renal 48.6% | A498 renal 77.1% | CCRF-CEM leukemia 17%
